From PubChem BioAssay (NCI)
This is part of a sample that, as a whole, favours compounds with a hit. Of some 83,000 tested, about 20% had one in any assay.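 Testing used 96-well plates and a 48-hour single-concentration exposure. Example: -40 means 40% of the starting cells died.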 Activity calls are given as the source filed them. How the source made its calls: active means growth percent below 10; inactive means the rest.

Each compound was assayed on HT29 colon (assay: NCI-60 one-dose screen, 48 h (100 = growth as untreated, 0 = no growth, -100 = all killed)). Settings: 10 µM unless noted.

SMILES	growth
O=C(CSC(=S)N1CCCCC1)Nc1ccccc1	91.2% (inactive)
COc1cc2c(cc1OC)C(Sc1ccc(Cl)cc1)c1c(nc(N)c(C#N)c1N)O2 (configuration not stated)	-61.9% (active)
COC(=O)c1cncc(C(=O)Nc2ccc(-n3cnc4ccccc43)cc2)c1	96.5% (inactive)
O=C(/C(=C/c1ccc([N+](=O)[O-])cc1)SCc1ccc(Cl)cc1)c1ccc(F)cc1	-2.26% (active)
CCOC(=O)c1c(-c2ccc(O)cc2)c(C#N)c2c(C#N)c(N)nn2c1N	43% (inactive)
COc1cc(C2=NN(C(C)=O)C(c3cccc(Nc4ccnc5cc(C(F)(F)F)ccc45)c3)C2)cc(OC)c1OC (configuration not stated)	22.1% (inactive)
CC(=O)OC[C@]12CC[C@@H](c3cn(Cc4ccc(Cn5cc([C@@H]6CC[C@]7(COC(C)=O)CC[C@]8(C)[C@H](CC[C@@H]9[C@@]%10(C)CC[C@H](OC(C)=O)C(C)(C)[C@@H]%10CC[C@]98C)[C@@H]67)nn5)cc4)nn3)[C@@H]1[C@H]1CC[C@@H]3[C@@]4(C)CC[C@H](OC(C)=O)C(C)(C)[C@@H]4CC[C@@]3(C)[C@]1(C)CC2	97.2% (inactive)
COc1ccc(/C=C/C(=O)Nc2ncnc3nc[nH]c23)cc1	96.5% (inactive)
COC(=O)c1ccc2c(c1)NC(=O)[C@@H]1CCCN21	98.5% (inactive)
COc1cc(NC(=O)COc2cc(C)nc3ccc(OC)cc23)cc(OC)c1	91.7% (inactive)
CCOC(=O)c1ccc(Nc2ncnc3ccc(NC(=O)c4ccccc4)cc23)cc1	79.6% (inactive)
CCN(CC)CC#CCOC(=O)[C@]1(C)CCC[C@]2(C)[C@H]3C[C@H]4C(C(C)C)=C[C@]3(CC[C@H]21)[C@@H]1C(=O)CCC(=O)[C@@H]14	5.05% (active)
N#Cc1c(-c2ccc(F)cc2)nc(N/N=C/c2c[nH]c3ccccc23)nc1N1CCOCC1	18% (inactive)
CN1CCN(CC#CCOC(=O)CNC(=O)[C@]23CCC(C)(C)C[C@H]2C2=CC[C@@H]4[C@@]5(C)CC[C@H](O)C(C)(C)[C@@H]5CC[C@@]4(C)[C@]2(C)CC3)CC1	75.5% (inactive)
Nc1c(C(=O)Nc2cccc3ccccc23)sc2nc3c(cc12)COCC3	12.4% (inactive)
C#CCOC(=O)[C@]1(C)CCC[C@]2(C)[C@H]3C[C@H]4C(C(C)C)=C[C@]3(CC[C@H]21)[C@@H]1C(=O)CCC(=O)[C@@H]14	71.1% (inactive)
COC(=O)c1nc(-c2ccccc2)oc1S(=O)(=O)n1nc(-c2ccccc2)cc1N	43.1% (inactive)
Cn1c2ccccc2c2c(OC(=O)c3ccccc3)c3c(nc21)-c1ccccc1C3	92.1% (inactive)
COc1ccc(-c2cc(-c3nnc(SCC(=O)Nc4ccc(/C(C)=N\O)cc4)o3)c3ccccc3n2)cc1	101% (inactive)
COc1ccc(C2CC(c3ccc(OC)cc3O)=NN2c2ccc(S(N)(=O)=O)cc2)cc1 (configuration not stated)	33.7% (inactive)
CC(=O)c1ccc(NC(=O)CSc2nnc(-c3cc(-c4ccc(Cl)cc4)nc4ccccc34)o2)cc1	84.3% (inactive)
CCOC(=O)c1c(C)nc2c(c1N)/C(=C/c1cccs1)C(=O)N2Cc1ccccc1	57.3% (inactive)
CN(C)[C@@H]1C(=O)C(C(N)=O)=C(O)[C@@]2(O)C(=O)C3=C(O)c4c(O)cc(CN5CCc6ccccc6C5)c(Cl)c4C[C@H]3C[C@@H]12	-84.6% (active)
O=C1CC23OC(C(O)c4ccccc4N12)C1C(c2ccccc2)=NOC13 (configuration not stated)	13.9% (inactive)
N#Cc1nc(-c2ccccc2)oc1S(=O)(=O)NCC(c1ccc(Cl)cc1)N1CCCCC1 (configuration not stated)	25.1% (inactive)
C#C[C@@]1(O)[C@@H](CO)O[C@@H](n2cc(Cl)c3c(N)ncnc32)[C@@H]1O	5.79% (active)
COc1ccc(-n2cc(COc3ccc4c5ccnc(C)c5n(CC(C)C)c4c3)nn2)cc1	16% (inactive)
